# Bioassay records as filed in PubChem.
# In the library only some 19% were active in any assay of this set; here they are far more common.
# IL1B secr inh: blocks inflammasome-driven IL-1 beta release; actives 4.7% (n = 360,000); THP-1 LPS/ATP IL-1B secretion, AlphaLISA, 16 h; hits give low values; activity change, % at 57.5 µM; AID 743279; in the data active means activity change below about -50%; inconclusive means mostly about -30% to -49%
#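 Secreted IL-1B measured by AlphaLISA bead assay after 16 h compound exposure of THP-1 cells; compounds (final up to 57.5 uM) added 1 h before LPS (250 ng/mL) and ATP (1.25 mM) stimulation; lower signal means less secretion.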
# DT40 TDP1 no CPT: qHTS for Inhibitors of human tyrosyl-DNA phosphodiesterase 1 (TDP1): qHTS in cells in absence of CPT | DT40 Tdp1-/- hTDP1 cells, no CPT, ATP luminescence, 48 h | Potency, µM (titrated, usually from 46.2 µM), for the others: at the highest dose activity change, negative = growth inhibition, actives largely listed as inhibitors | actives 15% (n = 420,000) | AID 686978, 2013; further: potency means the concentration at half of the fitted maximal effect; nearly all actives have a fitted effect of over 55% in size
#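 Chicken DT40 Tdp1-/- cells complemented with human TDP1, screened without camptothecin (DMSO vehicle only), 400 cells/well. Compounds pin-transferred, cells incubated at 37 °C for at least 48 hr. Growth read as ATP-dependent luminescence (CellTiter-Glo, 30 min at RT).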
# HT1080-NT tox: kills 2HG-producing HT-1080-NT fibrosarcoma cells | HT-1080-NT fibrosarcoma viability, CellTiter-Glo ATP luminescence, 48 h | Potency, µM (titrated, usually from 46.1 µM), inactives show top-dose activity, negative = less viability, usual class: cytotoxic | AID 686970 | actives 1.6% (n = 360,000);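 further: NT is the 2HG producing partner of a matched IDH1 knockdown line; potency means the concentration at half of the fitted maximal effect; 0% = DMSO-treated cells and -100% = media-only wells without cells; nearly all actives have a fitted effect of over 55% in size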
#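 Viability by CellTiter-Glo luminescence after 48 h compound exposure at 37C of HT-1080-NT cells (750/well, RPMI, 5% FBS). % activity scaled between DMSO wells and medium-only wells, then curve-fitted and categorized by curve class.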
# TDP1 cell CPT: growth inhibition of DT40 Tdp1-/-;hTDP1 cells with camptothecin (screen for TDP1 inhibitors); chicken DT40 Tdp1-/-;hTDP1 cells + 20 nM CPT, ATP luminescence, 48 h; Potency, µM (highest dose often 46.2 µM), for the others: at the highest dose activity change, negative = growth inhibition, hits mostly inhibitors; actives 12% (n = 420,000); further: potency means the concentration at half of the fitted maximal effect; nearly all actives have a fitted effect of over 55% in size
#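 Chicken DT40 Tdp1-/- cells complemented with human TDP1, 400 cells/well, exposed to compounds plus 20 nM camptothecin for at least 48 h at 37 C; viability read as ATP content by CellTiter-Glo luminescence.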
# HT1080 IDH1KD tx: kills HT-1080 cells with IDH1 knockdown | HT-1080 IDH1 knockdown viability, ATP luminescence, 48 h | Potency, µM (doses to about 46.1 µM), for the others: at the top dose activity, negative = toxicity, most hits filed as cytotoxic | actives 2% (n = 360,000);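 further: potency means the concentration at half of the fitted maximal effect; 0% = DMSO wells and -100% = cell-free medium wells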
#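 Knockdown cells (IDH1KD HT-1080) received compounds 2 h after plating at 750 cells/well and were kept 48 h at 37 °C in 5% FBS RPMI. A CellTiter-Glo luminescence read gave % activity for curve fitting.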
# The depositor's hits bear a star; ? = inconclusive; nt = no result shown; [ ] = dose if it differs, or a comment. Unless noted, the call rests on the fitted dose curve; in most records, active means well fitted curve in the direction sought with a large enough effect; inconclusive means small, poorly fitted or top-dose-only effect, or another doubt; inactive means no such curve, though single readings can be large; an effect the other way counts as inactive or inconclusive. Unless noted, on the % scale 0 is the no-effect control and ±100 the full control effect.
SMILES,IL1B secr inh,DT40 TDP1 no CPT,HT1080-NT tox,TDP1 cell CPT,HT1080 IDH1KD tx
CCn1cc(CNC(=O)c2cc(-c3ccc(C)c(C)c3)nc3ccccc23)c(C)n1,nt,16µM*,nt,15µM*,nt
CC(=O)Nc1ccc(-c2ccnc3c2CC(C(=O)NCC2CCOCC2)O3)cc1 (stereo not given),40,4.1µM*,?,4.6µM*,?
O=C(COc1cccc2c1CCNC2=O)Nc1cccc(C(F)(F)F)c1,-5,16µM*,-1%,8.2µM*,-22%
Cc1ccc(Cl)cc1NC(=O)CSc1nc2ccccc2c2nc(-c3ccccc3)nn12,nt,-3%,nt,-15%,nt
COc1ccc(OC)c(NC(=O)CSc2nc3ccccc3c(=O)n2CC2CCCO2)c1 (stereo not given),-22,-6%,0%,-19%,-15%
CCOC(=O)c1nn(-c2ccccc2)c(C#N)c1N,-20,-9%,17%,16%,-1%
Cc1nccn1CCC(=O)NC1CC(C)(C)Cc2c1cnn2-c1ccccc1 (stereo not given),-3,-2%,5%,0%,7%
CCC1CCCCN1C(=O)CSc1nnc(CNC(=O)COc2ccc(Cl)cc2)o1 (stereo not given),-17,?,-17%,?,-2%
COc1ccccc1OCC(O)CNCc1ccc2c(c1)OCO2 (stereo not given),8,?,-12%,2%,-21%
O=C(Cc1ccccc1)N/N=C/c1ccc([N+](=O)[O-])s1,-1,23µM*,?,21µM*,?
FC(F)(F)c1ccccc1-c1nccc(NCCN2CCOCC2)n1,nt,5%,nt,7%,nt
COc1cc(-c2nc(-c3cccc(Cl)c3)c(-c3ccccc3)[nH]2)cc(OC)c1OC,nt,16µM*,nt,18µM*,nt
COc1cc(C(=O)OCC(=O)Nc2ccccc2)cc2c1OCCO2,-10,?,2%,?,1%
CCc1nc2c(OCc3ccccc3C)cccn2c1N(C)C(=O)C1CC1,-1,23µM*,?,?,7%
CC(C)Oc1ccc(S(=O)(=O)N2CCOCC2)cc1NC(=O)c1ccc(N2CCCC2=O)cc1,-18,-27%,-8%,-19%,-5%
Fc1ccc(C(CCNCc2ccccn2)c2ccc(Cl)cc2)cc1 (stereo not given),-90*,18µM*,18µM*,?,21µM*
COC(=O)[C@@]12C[C@@H](CC(=O)NCc3cccc(C(F)(F)F)c3)C(=O)N(Cc3ccc4c(c3)OCO4)C1=CCC(C)(C)C2,-71*,18µM*,13µM*,?,21µM*
Cn1c(=O)c2[nH]c(CCCCc3nc4ccccc4[nH]3)nc2n(C)c1=O,19,-11%,-2%,4%,3%
Cc1cccc(NC(=O)C2CCCN(C(=O)Nc3ccccc3)C2)c1C (stereo not given),16,-16%,1%,-6%,-7%
O=C1CCN(Cc2ccccc2)CCN1[C@H](COc1ccccc1)Cc1ccccc1,?,21µM*,?,21µM*,-18%
CCOc1ccc(/C=N/Nc2ccc(Cl)nn2)c(O)c1,67,0.58µM*,-17%,1.2µM*,0%
Cc1cc(C)c(C(=O)CC(=O)c2ccccc2Cl)c(O)c1,-6,10µM*,-28%,16µM*,?
CC(C)c1ccc(Nc2nc(Nc3ccc(Cl)cc3)nc(N3CCOCC3)n2)cc1,nt,11µM*,nt,?,nt
CN(C)CCC(=O)c1ccc2c(c1)OCO2,-24,3.7µM*,3%,3.7µM*,6%
Cn1ccnc1SCC(=O)Nc1cccc(S(=O)(=O)N2CCCCC2)c1,3,2%,12%,3%,5%
Fc1ccc2nc(Nc3nc4c(F)cc(F)cc4s3)sc2c1,-61*,15µM*,-7%,16µM*,-7%
Cn1nc(C(=O)NC2CCCCC2)c2c1-c1ccccc1SC2,11,?,-1%,26µM*,10%
CC1=C(C(=O)Nc2ccccc2)C(c2cccnc2)n2nc(SCc3ccccc3Cl)nc2N1 (stereo not given),nt,-8%,nt,-16%,nt
CCOC(=O)c1cccc(NS(=O)(=O)c2ccc3[nH]c4c(c3c2)CCCC4)c1,nt,?,nt,23µM*,nt
